According to the supplement of paper PMC9694430:

What was measured:
Assay in all cases: thermal shift delta Tm vs DMSO control; higher = stronger stabilization (binding)
Settings in all cases: 12.5 µM; protein concentration 2 µM
[1] = tested on: LOC_OS01G01410-cb001
Outline: (§1)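 Thermal shift values come from differential scanning fluorimetry on purified rice kinase domains made in E. coli, with melting temperatures obtained from Boltzmann fits. Samples of 19.5 μl held 2 μM kinase, 100 mM potassium phosphate pH 7.5, 150 mM NaCl, 10% glycerol, 5 × SYPRO Orange and compound in DMSO, and were heated from 25°C to 95°C at 0.05°C/s. Each shift is a triplicate mean relative to the DMSO-only protein sample.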

[2] = tested on: LOC_OS01G02750-cb003
Outline: as §1

[3] = tested on: LOC_OS01G10900-cb004
Outline: as §1

[4] = tested on: LOC_OS01G13800-cb001
Outline: as §1

[5] = tested on: LOC_OS01G14860-cb001
Outline: as §1

[6] = tested on: LOC_OS01G21960-cb002
Outline: as §1

[7] = tested on: LOC_OS01G39600-cb002
Outline: as §1

[8] = tested on: LOC_OS01G48390-cb002
Outline: as §1

[9] = tested on: LOC_OS01G51400-cb002
Outline: as §1

[10] = tested on: T1, LOC_OS01G52050-cb004
T1 sequence (whole entry): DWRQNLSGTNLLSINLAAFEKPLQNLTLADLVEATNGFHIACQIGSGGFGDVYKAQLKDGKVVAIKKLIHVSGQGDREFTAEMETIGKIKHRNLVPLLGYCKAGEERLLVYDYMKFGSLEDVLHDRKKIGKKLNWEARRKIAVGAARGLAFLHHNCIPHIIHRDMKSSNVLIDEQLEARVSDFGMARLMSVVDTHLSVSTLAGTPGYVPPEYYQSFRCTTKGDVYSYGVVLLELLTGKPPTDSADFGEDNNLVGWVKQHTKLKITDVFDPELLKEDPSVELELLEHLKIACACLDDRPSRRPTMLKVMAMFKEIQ
Outline: as §1
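Note: purified Escherichia coli-expressed rice kinase domain construct.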

Row | SMILES | thermal shift delta Tm [1] [°C] | thermal shift delta Tm [2] [°C] | thermal shift delta Tm [3] [°C] | thermal shift delta Tm [4] [°C] | thermal shift delta Tm [5] [°C] | thermal shift delta Tm [6] [°C] | thermal shift delta Tm [7] [°C] | thermal shift delta Tm [8] [°C] | thermal shift delta Tm [9] [°C] | thermal shift delta Tm [10] [°C]
1 | NC[C@@](O)(c1ccc(Cl)cc1)c1ccc(-c2cn[nH]c2)cc1 | 0.04 | 1.13 | 0.24 | 0.5 | 0.53 | 1.22 | -0.16 | 1.06 | 0.36 | 0.51
2 | CCS(=O)(=O)c1cccc(-c2cc(C(=O)NC3CCN(C)CC3)c(C)c3[nH]c4ncc(C)cc4c23)c1 | 3.99 | 0.8 | 4.18 | -0.51 | 4.38 | 2.97 | 0.89 | 2.14 | 0.16 | 6.44
3 | Cc1ccc(NC(=O)c2cccc(N(C)C)c2)cc1NC(=O)c1ccc(O)cc1 | 0.45 | 0.15 | 0.12 | 0.36 | 0.44 | 0.92 | -0.01 | 0.9 | 0.37 | 0.36
4 | O=C1NC(=O)C(c2cnc3ccccn23)=C1c1cn2c3c(cc(F)cc13)CN(C(=O)N1CCCCC1)CC2 | 0.36 | 0.62 | 0.19 | 0.44 | 4.55 | 2.13 | 5.95 | 0.1 | 0.37 | 0.22
5 | CC[C@@](C)(Nc1ccnc(-c2c[nH]c3ncccc23)n1)C(=O)NCC(F)(F)F [Decernotinib (VX-509)] | 0.58 | 1.32 | -0.38 | 0.4 | 0.78 | 3.1 | -0.05 | 1.08 | 0.22 | 0.18
6 | Cc1cc(Nc2ncnc3ccc(-c4ccc(CNCCS(C)(=O)=O)o4)cc23)ccc1Oc1ccn2ncnc2c1 [HER2-Inhibitor-1] | 1.34 | 2.06 | 3.1 | 0.55 | 2.31 | 1.18 | 3.89 | 0.83 | 0.03 | 1.36
7 | NC1(Cc2ccc(Cl)cc2)CCN(c2ncnc3[nH]ccc23)CC1 | 0.45 | 0.58 | -0.03 | 0.07 | 1.34 | 0.89 | 0.46 | 3.31 | 0.45 | 0.94
8 | COc1cc2/c(=N/c3ccc(Br)cc3F)nc[nH]c2cc1OCC1CCN(C)CC1 [Vandetanib (ZD6474)] | 1.05 | -0.06 | 0.86 | -0.25 | 0.15 | 0.02 | 0.47 | 1.67 | 0.15 | 1.36
9 | Cc1cc(O)c2c(c1)C(=O)c1cccc(O)c1C2=O [Chrysophanic Acid] | -0.01 | -3.42 | 1.45 | 0.25 | 0.31 | 0.83 |  | 1.12 | -0.16 | -0.47
10 | Cn1sc(=O)n(Cc2ccccc2)c1=O | -9.79 | -0.38 |  | 0.24 | -0.11 | 1.01 | 0.5 | 0.64 | 0.21 | -0.28
11 | FC(F)(F)c1ccc(Nc2nc3ccc(Oc4ccnc(-c5ncc(C(F)(F)F)[nH]5)c4)cc3[nH]2)cc1 [Raf265 derivative] | 2.22 | 8.8 | 2.77 | 3.55 | 4.58 | 3.8 | 6.13 | 4.75 |  | 8.78
12 | Cn1c(Nc2ccc(C(F)(F)F)cc2)nc2cc(Oc3ccnc(-c4ncc(C(F)(F)F)[nH]4)c3)ccc21 | 2.71 | 15.5 | 2.13 | 3.67 | 5.02 | 4.72 | 5.68 | 4.18 |  | 6.02
13 | Cc1ccc(NC(=O)Nc2cc(C(F)(F)F)ccc2F)cc1Nc1ccc2c(c1)NC(=O)/C2=C\c1ccc[nH]1 | 0 | 4.91 | -0.66 | 3.11 | 2.49 | 4.16 | 2.94 | 3.2 |  | 4.68
14 | CC(C)(C)c1nc(-c2ccc(NC(=O)Nc3cccc(C(F)(F)F)c3)c3ccccc23)c2c(N)nccn12 [kira6] | 0.7 | 9.79 | 0.45 | 1.09 | 1.63 | 2.1 | 1.51 | 1.52 | 0.79 | 5.68
15 | O=C(NCc1cccc(O)c1)Nc1nc(-c2ccncc2)cs1 | 1 | 1.02 | 0.6 | -0.25 | 1.72 | 1.09 |  | 1.48 | 0.4 | 1.09
16 | CNC(=O)c1ccccc1Sc1ccc2c(/C=C/c3ccccn3)n[nH]c2c1 [Axitinib] | 2 | 0.59 | 0.25 | -0.18 | 0.29 | 0.14 | 1.08 | 0.12 | 0.04 | 0.17
17 | CO[C@H]1C[C@@H]2CC[C@@H](C)[C@@](O)(O2)C(=O)C(=O)N2CCCC[C@H]2C(=O)O[C@H]([C@H](C)C[C@@H]2CC[C@H](n3cnnn3)[C@H](OC)C2)CC(=O)[C@H](C)/C=C(\C)[C@@H](O)[C@@H](OC)C(=O)[C@H](C)C[C@H](C)/C=C/C=C/C=C/1C [Zotarolimus(ABT-578)] | 0.49 | 0.69 | 0.11 | -0.04 | 0.22 | 1.09 |  | 1.07 | 0.06 | 1
18 | CC(C)(O)CC(=O)NCCn1ccc2ncnc(Nc3ccc(Oc4cccc(C(F)(F)F)c4)c(Cl)c3)c21 | 1.78 | 3.42 | 1.92 | 0.44 | 1.32 | 1.64 | 3.99 | 2.26 | 1.72 | 4.47
19 | Cc1ccc(C(=O)Nc2cccc(C(F)(F)F)c2)cc1Nc1nc(-c2cccnc2)nc2c1cnn2C | 1.82 | 7.19 | 1.25 | 1.68 | 1.28 | 2.07 |  | 2.62 | 1.11 | 2.93
20 | Nc1nccc(Oc2ccc(NC(=O)c3c[nH]cc(-c4ccc(F)cc4)c3=O)cc2F)c1Cl | 1.82 | 5.03 | 3.07 | 0.39 | 5.69 | 1.58 |  | 2.63 | 0.87 | 2.83
21 | COc1cc2ncnc(Oc3cccc(NC(=O)Nc4cc(C(C)(C)C(F)(F)F)on4)c3)c2cc1OC | 0.82 | 1.07 | 0.12 | 0.13 | 0.91 | 0.64 | 0.02 | 0.73 | 0.35 | 0.75
22 | CC(=O)O/N=C1/C(c2c(O)[nH]c3cc(Br)ccc23)=Nc2ccccc21 [BIO-acetoxime] | 2.35 | -1.15 | -2.37 |  | 6.31 | 0.48 | -0.05 | 3.95 | 0.25 | 0.12
23 | C=CC(=O)Nc1cccc(Nc2nc(Nc3ccc(OCCOC)cc3)ncc2F)c1 | 3.05 | 0.97 | 1.01 | -0.85 | 3.77 | 2.29 | -1.51 | 1.44 | 0.59 | 3.59
